Bioassay records: PubChem BioAssay, Broad Institute
These entries were drawn from the full list.
aSyn 5UTR act: Activators via SNCA 5'UTR binding, MLPCN. alpha-synuclein 5'UTR reporter, activators screen. activity score, % (tested at 7.5 µM), hits read low. actives 7.1% (n = 300,000); in the data active means activity score below about -60%
Each line names hits and unclear results; the compound was inactive in the other large screens.

OC(COc1ccc(OCc2ccccc2)cc1)CN1CCCCC1 (stereo unspecified)	aSyn 5UTR act -73
COc1ccc(N=C2S/C(=C\c3ccc(N4CCOCC4)o3)C(=O)N2CCc2c[nH]c3ccccc23)cc1	aSyn 5UTR act -113.0
CN(C)c1cccc(C(=O)NCC(c2ccco2)N(C)C)c1 (stereo unspecified)	aSyn 5UTR act -75.5
Cc1cc(NC(=O)c2ccc(Cl)cc2)no1	aSyn 5UTR act -106.8
CCN(CC)c1ccc(/C=C2/SC(=O)N(C(C)C)C2=O)o1	aSyn 5UTR act -174.8
O=c1c(Cl)c(N2CCN(c3ccc(F)cc3)CC2)cnn1-c1nc2ccccc2s1	aSyn 5UTR act -111.5
COc1ccccc1OCC(=O)NC1CCCCCC1	aSyn 5UTR act -76
Fc1cccc(Cl)c1CN1CCN(c2nc3ccccc3s2)CC1	aSyn 5UTR act -198.4
Cc1ccccc1OCc1nc(-c2ccc(NC(=O)c3ccc4c(c3)OCO4)cc2)no1	aSyn 5UTR act -109
Cc1ccc(-c2nnn(CCC(=O)NC(C)(C)C)n2)cc1	aSyn 5UTR act -80
COC(=O)c1ccsc1NC(=O)c1ccc2c(c1)OCCO2	aSyn 5UTR act -97
O=C(NCCN1CCOCC1)c1noc2c1CCc1ccccc1-2	aSyn 5UTR act -104
CC1CCC(NC(=O)c2ccc(NC(=O)c3ccc(=O)[nH]c3)cc2)CC1 (stereo unspecified)	aSyn 5UTR act -68
COc1ccc(C(O)(CC(C)C)C(CN2CCOCC2)c2ccccc2)cc1 (stereo unspecified)	none
CCOC(=O)N1CCN(C(=O)c2ccc3nc(N4CCC(C)CC4)sc3c2)CC1	aSyn 5UTR act -124
Cc1ccc(C)c(NC(=O)c2cnn(-c3ccccc3)c2C)c1	aSyn 5UTR act -81
Clc1ccc(C#Cc2cccnc2)cc1	aSyn 5UTR act -186.6
Cc1cc(C(=O)NC2Cc3ccccc3C2)c(C)o1	aSyn 5UTR act -136.6
CCOC(=O)c1ccc(NC(=S)Nc2ccccn2)cc1	aSyn 5UTR act -137
COc1ccc(-c2nc(SC)n(S(=O)(=O)c3ccccc3)n2)cc1	aSyn 5UTR act -120.4
COc1ccc(NC(=O)c2cc(-c3cc(C)ccc3O)n[nH]2)cc1Cl	aSyn 5UTR act -72
O=C(NC(=S)Nc1ccc2nc[nH]c2c1)c1ccccc1	aSyn 5UTR act -115.8
O=C(N=C1N=C2C=CC(Br)=CN2Cc2ccccc21)c1ccc([N+](=O)[O-])cc1[N+](=O)[O-]	aSyn 5UTR act -105.7
O=C(Nc1ccc([N+](=O)[O-])cc1)c1ccccc1F	aSyn 5UTR act -154
COc1ccc2nc(-n3c(O)c(C4=c5ccccc5=NC4=O)[nH]c3=S)sc2c1	aSyn 5UTR act -74
CC(C)(C)NC(=S)NNC(=O)c1ccc2ncccc2c1	aSyn 5UTR act -133.8
O=C(Nc1nc(-c2ccccn2)cs1)C12CC3CC(CC(O)(C3)C1)C2	aSyn 5UTR act -68.2
C=CCOc1ccc(NC(=O)C(=O)NCCCn2ccnc2)cc1	none
COc1ccc(C2N=C(c3ccccc3)NO2)cc1OC (stereo unspecified)	aSyn 5UTR act -141.5
COc1cc(CNc2ccc3[nH]c(=O)[nH]c3c2)ccc1OCc1ccccc1F	aSyn 5UTR act -107.4
CSc1nc2ccc(NC(=O)NC(=O)c3c(F)cccc3F)cc2s1	aSyn 5UTR act -125
COc1ccc(/C=C/C(=O)NC2CCCCCCC2)cc1S(=O)(=O)N1CCOCC1	aSyn 5UTR act -112.3
O=C(Nc1cccnc1)c1ccc(N2CCCC2)c([N+](=O)[O-])c1	aSyn 5UTR act -87
COC(=O)c1sc(NC(=O)CSc2nnnn2C)nc1C	aSyn 5UTR act -73
COC(=O)c1[nH]c2ccc(Br)cc2c1NC(=O)CN1CCN(C2CCCCC2)CC1	none
COc1cccc(-c2cn3nc(C)c(C)nc3n2)c1	aSyn 5UTR act -69.9
COC(=O)c1sc2nc3c(cc2c1N)CCCC3	aSyn 5UTR act -143
O=C(CSc1nnc(-c2ccc(C(F)(F)F)cn2)o1)Nc1cccc(Cl)c1	aSyn 5UTR act -192
Cn1c2ccc(Br)cc2c2nnc(SCC(=O)O)nc21	none
O=C(Nc1ccc2c(c1)OCCO2)c1ccco1	aSyn 5UTR act -68
O=C(CNC(=O)c1ccccc1F)N/N=C/c1cc(Br)ccc1OC(=O)/C=C/c1ccco1	none
COc1cc(OC)c(C(=O)O/N=C(\N)c2cccc(C)c2)cc1OC	aSyn 5UTR act -67
Cc1ccc2c(CN(C)Cc3ccccc3)cc(=O)oc2c1C	aSyn 5UTR act -80
O=C(C[n+]1ccc2ccccc2c1)c1ccc(NC(=O)c2ccccc2)cc1	aSyn 5UTR act -87.5
COc1ccc(C(=O)Nc2cc3c(oc2=O)CCCC3=O)cc1	aSyn 5UTR act -69
COc1ccc(C(=O)/C=C(\C)Nc2ccc3c(c2)OCO3)cc1	aSyn 5UTR act -170
COC(=O)c1sccc1-c1ccc(C(=O)Nc2cccnc2)o1	aSyn 5UTR act -76
CC(C)c1ccc(NC(=O)c2ccc3snnc3c2)cc1	aSyn 5UTR act -117.5
COc1cc(/C=N/NC(=O)c2ccccc2O)ccc1OCC(=O)Nc1ccccc1	aSyn 5UTR act -140
CCn1c(/C=C\c2ccccc2C)nc2ccccc2c1=O	aSyn 5UTR act -63
CC(=O)c1cccc(Nc2nc(-c3ccccc3)cs2)c1	aSyn 5UTR act -144.9
Cc1cccc(OCCN2C(=O)c3ccccc3C2=O)c1	aSyn 5UTR act -67
O=C(Nc1cccc(-c2nc3cc(Cl)ccc3o2)c1)C1CCCO1 (stereo unspecified)	aSyn 5UTR act -72
COc1ccnc(CSC(N)=Nc2cccc(C(F)(F)F)c2)c1	aSyn 5UTR act -81
Cc1cccc2cc(C#N)c(SCC(=O)N3CC(=O)Nc4ccccc43)nc12	none
O=c1c2ccccc2nc(-c2ccco2)n1Cc1ccccc1	aSyn 5UTR act -214.1
COc1ccc(C(CC(=O)c2ccc(O)cc2)S(=O)(=O)c2ccc(C)cc2)cc1 (stereo unspecified)	aSyn 5UTR act -250
Cc1ccc(-c2nc(NCC3CCCO3)sc2C)cc1 (stereo unspecified)	aSyn 5UTR act -93.7
COc1ccc(NC(=O)c2ccc(C)o2)c([N+](=O)[O-])c1	aSyn 5UTR act -102
O=C(CSc1ccc(Cl)cc1)Nc1cccc(-c2nc3ccccc3[nH]2)c1	aSyn 5UTR act -89
CCS(=O)(=O)c1ccc2oc(Nc3cccc(OC)c3)nc2c1	aSyn 5UTR act -144.9
COc1ccc(NC(=O)c2ccc3ccccc3c2OC)cc1	aSyn 5UTR act -214.8
CCOc1ccc(NC(=O)c2cc3ccccc3cc2OC)cc1	aSyn 5UTR act -133.3
Cc1ccc(C(=O)CCNc2ccc(Br)cc2)o1	aSyn 5UTR act -99
Oc1ccccc1N=Nc1nc(-c2ccccc2)c(-c2ccccc2)[nH]1	none
Cc1cccn2c(=O)c3cc(C(=O)N4COCC4(C)C)sc3nc12	aSyn 5UTR act -97.4
O=C(NCc1ccccn1)c1ccc(-c2ccccc2)cc1	aSyn 5UTR act -107
O=C(NCCc1ccccc1F)c1ccc2c(c1)OCCO2	none
O=C(COc1ccc(/C=N/NC(=O)c2ccccc2O)cc1)Nc1ccccc1	aSyn 5UTR act -126
COc1ccccc1NC(=O)c1cnc(Nc2ccccc2OC)c2ccccc12	none
Fc1cccc2sc(N3CCOCC3)nc12	aSyn 5UTR act -79.7
COc1ccc(NC(=O)c2cc3cccc(OC)c3oc2=Nc2ccc(C(=O)O)cc2)cc1OC	aSyn 5UTR act -116.3
N=c1oc2ccccc2cc1-c1nc(-c2ccccc2)cs1	aSyn 5UTR act -64
CCSc1nsc(NC(=O)Nc2ccc(F)cc2F)n1	aSyn 5UTR act -138
CCN(CC)c1ccc(NC(=O)c2cncc(Br)c2)cc1	aSyn 5UTR act -279
Cc1ccc2c(c1)OC(c1ccc3c(c1)OCCO3)CC2=O (stereo unspecified)	aSyn 5UTR act -151
O=C(N/N=C/c1sc(=O)n(-c2ccccc2)c1Cl)c1ccccc1	aSyn 5UTR act -84
COC(=O)c1c(NC(=O)c2ccc(Br)s2)sc2c1CCC2	aSyn 5UTR act -92
Brc1ccc(-c2csc(/N=C/N3CCCC3)n2)cc1	aSyn 5UTR act -94.2
